Shown are actives, neighbours in structure and some others; about 20% of the full set was active somewhere.
Pf growth 48h: P. falciparum growth inhibition at 48 hours (one generation); P. falciparum luciferase growth in erythrocytes, 48 h; Potency, µM (series often up to 28.7 µM), for inactives: at the highest dose activity change, negative = inhibition, actives largely listed as inhibitors; actives 5.9% (n = 310,000); AID 504832; note: potency is the fitted concentration of half-maximal effect; % is set by controls: 0 for no effect and ±100 for the full control effect
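Luciferase-expressing P. falciparum in infected erythrocytes (2% hematocrit, 0.1% parasitemia final) in RPMI 1640/0.5% Albumax were exposed to compound for 48 hours at 37 C, 5% CO2; growth read as luminescence.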
Shiga toxin inh: blocks Shiga toxin action in Vero cells; Vero cells, Shiga toxin protein synthesis inhibition reporter; AID 2315; inhibition, % at 38.7 µM; actives 9.2% (n = 290,000); in the data active = inhibition mostly above about 28%, no sharp cut-off; inactive = mostly below about 43%; note: 0% is about no effect
HCMV antiviral: blocks human cytomegalovirus replication; HFF cells, HCMV-luciferase reporter, 72 h; active compounds read low; actives 4.5% (n = 410,000); activity change, negative = inhibition, % at 57.5 µM; AID 1259415; in the data active = activity change below about -60%; inconclusive = no clear call, values can overlap the other calls; inactive = above about -39%; note: % is set by controls: 0 for no effect and ±100 for the full control effect
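Two compound doses tested in HFFs infected with HCMV-luciferase, MOI 1 PFU/cell, 72 h at 37C. Lysate luminescence read with OneGlo; data normalized against buffer-only and 10uM Salinomycin inhibitor controls.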
Cycloheximide cs: affects cycloheximide protein synthesis inhibition readout, counter-screen; actives 12% (n = 300,000); cell reporter, cycloheximide protein synthesis inhibition counterscreen; max response, %; in the data active = max response mostly above about 13%, no sharp cut-off; inactive = mostly below about 14%; note: read at 38.3 µM for the half of the compounds with a filed dose; 0% is about no effect
Pf growth 96h: inhibits malaria parasite growth, 96 h. P. falciparum luciferase reporter growth, 96 h. Potency, µM (titrated, usually from 28.7 µM), for inactives: at the top dose activity change, negative = inhibition, usual class: inhibitors. actives 6.9% (n = 320,000). AID 504834; note: potency is the fitted concentration of half-maximal effect; % is set by controls: 0 for no effect and ±100 for the full control effect
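Two parasite generations (96 h, 37 C, 5% CO2) of compound exposure in infected erythrocytes (0.05% parasitemia, 2% hematocrit). Luciferase-reporter P. falciparum; decreased luminescence indicates inhibited growth, aimed at apicoplast-acting delayed death.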
Numbers without * were called inactive; ? = inconclusive; . = no result shown; + = active, no number; [ ] = dose if it differs, or a comment. Unless noted, calls come from the whole dose curve; as a rule, active = well fitted inhibition curve with a large enough effect; inconclusive = small, poorly fitted or top-dose-only effect, or another doubt; inactive = no such curve, though single readings can be large or run the other way.

SMILES | Pf growth 48h | Shiga toxin inh | HCMV antiviral | Cycloheximide cs | Pf growth 96h
COC(=O)C1C(=O)c2c([nH]c(C(=O)OC3CCCC3C)c2C)CC1C (centres undefined) | 15% | 67* | 78 | 27* | 19%
CC1CCN(CC(O)COCCC23CC4CC(CC(C4)C2)C3)CC1 (centres undefined) | . | -14 | -75* | -3 | ?
CCCCn1c(=N)n(CCOc2ccccc2OC)c2ccccc21 | . | . | -71* | . | .
Cc1ccc([C@H]2C[C@@H](O)[C@H](n3cc(C4CC4)nn3)CN2C(=O)C2CCCCC2)cc1 | . | . | -3 | . | .
CCN(CC)C(=O)C1CCCN(c2ccc([N+](=O)[O-])cc2/C=N/NC(=O)c2ccc([N+](=O)[O-])cc2)C1 (centres undefined) | ? | -3 | 37 | -4 | ?
COc1ccc2c(c1)Cc1sc(NC(=O)c3cccnc3)nc1-2 | ? | 13 | -33 | 6 | -1%
Cc1ccc2oc(=O)c3cc(C(=O)NCCCN4CC(C)CC(C)C4)sc3c2c1 (centres undefined) | 2.1µM* | -3 | 8 | -2 | 3%
Cc1cccc(NC(=S)N(c2ccccc2)C(C)C)c1C | -13% | 1 | -31 | 6 | -21%
CC(C)N1CCN(Cc2cnc(-c3ccccc3)s2)CC1CCO (centres undefined) | -16% | 15 | -21 | -1 | 6%
O=C(CSc1nc(-c2ccccc2)c2ccccc2n1)Nc1ccc(F)cc1 | . | . | -17 | . | .
Cc1cc(C(=O)N/N=C/c2ccc3c(c2)OCO3)c(C)n1-c1ccc(F)cc1 | -22% | 62* | ? | 27* | 10%
O=c1c2nnn(Cc3ccccc3)c2ncn1C/C=C/c1ccccc1 | ? | -10 | -17 | -1 | ?
Cn1c(=O)c2c(ncn2CC(=O)OCC(=O)c2ccc(F)c(F)c2)n(C)c1=O | 0% | -5 | -27 | -2 | ?
Nc1nc(C(=O)N2CCOCC2)nn1C(=O)c1ccc(Cl)cc1 | 17% | -10 | 3 | -2 | 10µM*
Cc1ccccc1C(=O)NC(CC(C)C)C(=O)OCC(=O)c1c(N)n(C)c(=O)n(C)c1=O (centres undefined) | 1µM* | -2 | ? | -1 | ?
O=C(NCCCSc1ccccc1)c1cccnc1 | 25% | -16 | 42 | -2 | -30%
O=c1[nH]cccc1-c1nc2ccccc2[nH]1 | -23%[0.00184 µM] | 55* | 140 | 21* | 100%
COC(=O)c1c(NC(=O)c2cc(=O)c3cc(C)cc(C)c3o2)sc2c1CCC2 | . | . | -4 | . | .
COCCC(=O)N(Cc1ccc2c(c1)OCO2)C(C(=O)NC1CCCCC1)c1ccncc1 (centres undefined) | -2% | -7 | 11 | -4 | 0%
Cn1ccnc1SCC(=O)Nc1ccc(Oc2ccccc2)cc1 | 25% | 55 | 18 | 24* | 66%
COc1ccc(NC(=O)Nc2ccccc2OC)cc1 | 133% | 61* | 60 | 40* | .
Cc1cccn2c(/C=N/OCc3ccc(F)cc3)c(-c3ccc(Cl)cc3)nc12 | ? | -4 | 4 | -2 | 12µM*
COc1ccc(C2CC(c3c(-c4ccccc4)c4cc(Cl)ccc4[nH]c3=O)=NN2S(C)(=O)=O)cc1OC (centres undefined) | 10µM* | -5 | -28 | -1 | ?
O=C(/C=C/c1c(F)cccc1Cl)N1CCOCC1 | 86% | 51* | 23 | 48* | 59%
O=S(=O)(NC1CCCCC1N1CCN(c2ccc(F)cc2)CC1)c1ccccc1 (centres undefined) | ? | -6 | + | -2 | -20%
SMILES | Pf growth 48h | Shiga toxin inh | HCMV antiviral | Cycloheximide cs | Pf growth 96h
O=C(O)CCNc1ccc2c(c1)OCCO2 | 6% | 73* | 17 | 42* | ?
COC(=O)c1ccc(/C=N/Nc2nc(C)c(C)s2)cc1 | 48% | 97* | 103 | 63* | ?
C/C=C\C1=CCCC1Nc1ncnc2ccc(-c3c(C)noc3C)cc12 (centres undefined) | . | 32 | . | 12 | .
O=C1COc2ccc(S(=O)(=O)N3CCCCCC3)cc2N1 | 16% | -7 | 36 | -11 | 43%
CN(C(=O)CSc1nc(-c2ccccc2)c(-c2ccccc2)o1)C1CCS(=O)(=O)C1 (centres undefined) | 0% | 2 | -64* | -4 | ?
CC1(C(=O)NCCC#N)CCN1C(=O)C1(c2ccccc2)CC1 (centres undefined) | . | . | 30 | . | .
COc1cc(/C=N/NC(=O)c2ccccn2)ccc1OC(=O)c1ccc(Br)cc1 | 46% | 41 | -13 | 25* | 14%
CCOC(=O)C1=C(CNCCOc2ccc(OC)cc2)NC(=O)NC1c1ccc2c(c1)OCO2 (centres undefined) | 12µM* | -3 | 24 | 2 | ?
COc1ccc(C(C)=O)cc1CSc1nnnn1-c1ccc(O)cc1 | -2% | -6 | -31 | 1 | -3%

Screening results: PubChem, National Center for Advancing Translational Sciences (NCATS)
